Measured values reported in PubChem BioAssay (NCATS).
Records with an inconclusive call do not appear. Values without a mark were called inactive. Active and inactive are the calls of the source. Calls come from the whole dose curve; as a rule, active = well fitted cell-killing curve with a large enough effect; inconclusive = small, poorly fitted or top-dose-only effect, or effect the other way; inactive = flat fitted curve, though single readings scatter.

These compounds were tested on OV90 (assay: Primary qHTS to identify gynecologic anti-cancer compounds using libraries of approved drugs and bioactive compounds (AID 1345084; note: nearly all actives have a fitted effect of over 55% in size)). Conditions: Gynecologic cancer cell panel viability, ATPlite luminescence, 48 h; series mostly up to 57.5 µM; activity change, negative = cytotoxicity: at the top concentration.
Outline: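 Luminescence from the ATPlite ATP-monitoring reagent indicates viable cell number; lower signal means cytotoxicity. Cells received compound 16 h after seeding and were exposed for 48 h across five concentrations.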
% is set by controls: 0 for no effect and ±100 for the full control effect; potency is the fitted concentration of half-maximal effect.

Question: For `COC(=O)C1(C)c2[nH]c3ccccc3c2CCN1C(=O)CCl` (stereo unspecified), which “activity change, negative = cytotoxicity” value is on record?
Answer: -17.1%

Question: For `C/C=C/c1ccc(O[C@@H]2O[C@H](CO)[C@@H](O)[C@H](O)[C@H]2O)c(OC)c1`, which “activity change, negative = cytotoxicity” value is on record?
Answer: -11.3% [at 38.5 µM]

Question: Which Potency does the source give for `C=CC(=O)Nc1cccc(Nc2nc(Nc3ccc(N4CCN(C(C)=O)CC4)cc3OC)ncc2C(F)(F)F)c1` here?
Answer: 15.8 µM (active)

Question: Which “activity change, negative = cytotoxicity” value does the source give for `COc1cc2c(cc1O)CC[C@H]1[C@@H]2CC[C@]2(C)[C@H](O)CC[C@@H]12` here?
Answer: -14.4%

Question: Which “activity change, negative = cytotoxicity” value does the source give for `C[C@H]1[C@H](O)O[C@@H]2O[C@@]3(C)CC[C@H]4[C@H](C)CC[C@@H]1[C@@]24OO3` here?
Answer: 0.406%

Question: With `Cn1c(=O)n(-c2ccc(C(C)(C)C#N)cc2)c2c3cc(C#Cc4cccnc4)ccc3ncc21` as the compound, how does the Potency read?
Answer: 0.224 µM (active)

Question: For `CCOC(=O)Nc1cc(-c2ccc(C)c(NS(C)(=O)=O)c2)nn2c(C)nnc12`, which Potency is on record?
Answer: 12.6 µM (active)

Question: `CCc1cnn2c(NCc3ccc[n+]([O-])c3)cc(N3CCCCC3CCO)nc12` (stereo unspecified) was tested. Which “activity change, negative = cytotoxicity” value did it give?
Answer: -43.8%

Question: Which “activity change, negative = cytotoxicity” value does the source give for `Cc1ccc(C(=O)N(CCCN)C(c2oc3cc(Cl)ccc3c(=O)c2Cc2ccccc2)C(C)C)cc1` (stereo unspecified) here?
Answer: -15.4%

Question: How did the Potency turn out when `CCNC(=O)Nc1ccc(-c2nc3c(c(N4CCOC[C@@H]4C)n2)CCN(c2ncccn2)C3)cc1` was run?
Answer: 1.26 µM (active)

Question: For `CC1(C)CC(=O)C2=C(C1)NC(=S)NC2c1cccc(O)c1` (stereo unspecified), which “activity change, negative = cytotoxicity” value is on record?
Answer: -10.6%

Question: With `O=C(CSc1nc2c(c(=O)n1-c1ccccc1)SCC2)Nc1ccc(-c2ccccc2)cn1` as the compound, how does the Potency read?
Answer: 1.26 µM (active)

Question: With `CCOc1cc2ncc(C#N)c(Nc3ccc(F)c(Cl)c3)c2cc1NC(=O)/C=C/CN(C)C` as the compound, how does the “activity change, negative = cytotoxicity” value read?
Answer: -32.5%

Question: For `C=CC(=O)Nc1cccc(CN2C(=O)N(c3c(Cl)c(OC)cc(OC)c3Cl)Cc3cnc(NCCCCN(CC)CC)nc32)c1`, which “activity change, negative = cytotoxicity” value is on record?
Answer: -8.49%

Question: How did the Potency turn out when `CC(=O)O[C@H]1CC(C)(C)CC2[C@@]13[C@H](O)C[C@]1(C)[C@@]2(CCC2[C@@]4(C)CC[C@H](O[C@@H]5OC[C@H](O[C@@H]6O[C@H](CO)[C@@H](O)[C@H](O)[C@H]6O[C@@H]6OC[C@@H](O)[C@H](O)[C@H]6O)[C@H](O)[C@H]5O[C@@H]5O[C@H](CO)[C@@H](O)[C@H](O)[C@H]5O)C(C)(C)C4CC[C@]21C)O[C@@H]3O` (stereo partly specified) was run?
Answer: 3.16 µM (active)

Question: `CCS(=O)(=O)N1CCN(c2ccc(Nc3ncc(C(N)=O)c(NC4CC4)n3)cc2)CC1` was tested. Which Potency did it give?
Answer: 12.6 µM (active)

Question: `CNC(=O)c1cccc(-c2ccc3c(N4CCOC[C@@H]4C)nc(N4CCOC[C@@H]4C)nc3n2)c1` was tested. Which Potency did it give?
Answer: 1.26 µM (active)

Question: With `Nc1nccn2c(C3CCC(C(=O)O)CC3)nc(-c3cc4cccc(Cl)c4[nH]3)c12` (stereo unspecified) as the compound, how does the Potency read?
Answer: 10 µM (active)

Question: `CC(=O)NC1=NN(C(C)=O)C(C)(c2ccccc2)S1` (stereo unspecified) was tested. Which “activity change, negative = cytotoxicity” value did it give?
Answer: 1.11%

Question: `Cc1cc(C)c(Nc2ccnc(Nc3ccc(C#N)cc3)n2)c(C)c1` was tested. Which Potency did it give?
Answer: 10 µM (active)

Question: Which Potency does the source give for `NC(=O)Nc1cc(-c2cccc(F)c2)sc1C(=O)NC1CCCNC1` (stereo unspecified) here?
Answer: 5.62 µM (active)
